Results filed as inconclusive are left out. Activity calls are given as the source filed them. Calls come from the whole dose curve; as a rule, active = well fitted activation curve with a large enough effect; inconclusive = small, poorly fitted or top-dose-only effect; inactive = no such curve, though single readings can be large or run the other way.

Chain of Pyruvate kinase PKM (Homo sapiens) (P14618 whole entry, looked up, canonical isoform): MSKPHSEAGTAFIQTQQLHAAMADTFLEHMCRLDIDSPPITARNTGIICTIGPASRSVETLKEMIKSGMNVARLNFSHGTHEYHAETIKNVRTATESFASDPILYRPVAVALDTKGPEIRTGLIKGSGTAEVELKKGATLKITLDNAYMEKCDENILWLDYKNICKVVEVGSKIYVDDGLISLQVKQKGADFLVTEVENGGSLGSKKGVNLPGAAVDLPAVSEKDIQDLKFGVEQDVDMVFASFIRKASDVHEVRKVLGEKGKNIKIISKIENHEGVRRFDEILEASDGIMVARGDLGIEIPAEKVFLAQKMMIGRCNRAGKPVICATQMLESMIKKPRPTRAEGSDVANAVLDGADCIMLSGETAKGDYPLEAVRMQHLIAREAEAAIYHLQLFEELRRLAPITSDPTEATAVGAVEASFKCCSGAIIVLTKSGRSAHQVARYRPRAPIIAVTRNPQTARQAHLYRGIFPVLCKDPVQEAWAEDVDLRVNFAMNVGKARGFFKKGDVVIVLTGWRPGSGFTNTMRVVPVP

The target of this assay is Pyruvate kinase PKM (Homo sapiens) (UniProt P14618). As to the kind of experiment: Confirmation Concentration-Response Assay for Activators of Human Muscle isoform 2 Pyruvate Kinase. The settings on record: purified hPK-M2, Kinase-Glo ATP luminescence, 1 h; series mostly up to 57.5 µM; activation (negative = inhibition): at the top concentration. The source says:
NIH Chemical Genomics Center [NCGC] Matthew G. Vander Heiden, M.D., Ph.D. [Harvard Medical School, 77 Avenue Louis Pasteur, Boston, MA 02115] MLPCN Grant: 1 R03 MH085679-01 NCGC Assay Overview: Human pyruvate kinase muscle 2 (hPK-M2) enzyme was supplied as a highly purified (>95% pure) preparation from Harvard Medical School and assayed for its ability to generate ATP from ADP using phosphoenolpyruvate (PEP) as a substrate. ATP generation was detected in a coupled reaction by luciferase-mediated luminescence, an ATP-dependent process. Pyruvate kinase substrates, PEP and ADP, were present in the assay at Km and approximately 10-fold below Km respectively. The enzyme was assayed at an intermediate level of activity to screen for both inhibitors and activators.
NCGC Assay Protocol Summary: Three uL of substrate mix (at r.t.) in assay buffer (50 mM Imidazole pH7.2, 50 mM KCl, 7 mM MgCl2, 0.01% Tween 20, 0.05% BSA) was dispensed into white solid bottom 1,536 well microtiter plates so that the final concentrations of substrates in the assay were 0.1 mM ADP and 0.5 mM PEP. 23 nL of compound were delivered by a pin tool and 1 uL of enzyme mix (final concentration of 0.1 nM) in assay buffer (4 degree Celsius) was added. Plates were incubated at room temperature for 1 hour. Two uL of detection mix (Kinase-Glo, Promega; at 4 degree Celsius protected from light) was added and luminescence read by a ViewLux (Perkin Elmer) at 1 second exposure/plate. Data were normalized to the uninhibited (column 3) and AC100 inhibition (no enzyme in column 2). To monitor activation, the first column contained a titration of the activator, NCGC00031955-03 (16-point 1:2 dilutions in duplicate starting at 57 uM) and the first 16 rows of column 4 contained 57 uM of NCGC00031955-03.
Background: Kinase-Glo measures the ATP left after a reaction by luminescence.
As for `Cn1c2cc([N+](=O)[O-])sc2c2cnn(Cc3ccccc3F)c(=O)c21`, the Potency is 12.7 nM (active).

As for `Cc1cc2c(s1)c1cnn(Cc3ccc(F)cc3F)c(=O)c1n2C`, the Potency is 25.3 nM (active).

Regarding `Cc1cc2c(s1)c1cnn(Cc3ccc(F)cc3)c(=O)c1n2C`, the Potency was 25.3 nM (active).

For `COc1ccc(Cn2ncc3c4sc(C)cc4n(C)c3c2=O)cc1`, the Potency was 20.1 nM (active).

With `O=S(=O)(c1c(F)cccc1F)N1CCN(S(=O)(=O)c2c(F)cccc2F)CC1`, the Potency is 50.5 nM (active).

With `O=S(=O)(NCC1CN(S(=O)(=O)c2c(F)cccc2F)C1)c1ccc2c(c1)OCCO2`, the Potency was 2530 nM (active).

On to `O=S(=O)(c1ccccc1)N1CCN(S(=O)(=O)c2ccc3c(c2)OCCO3)CC1`, for which the Potency is 160 nM (active).

On to `Cc1cc2c(s1)c1cnn(Cc3cccc(Cl)c3)c(=O)c1n2C`, for which the Potency is 101 nM (active).

On to `C[C@@H]1CN(S(=O)(=O)c2c(F)cccc2F)CCN1S(=O)(=O)c1ccc2c(c1)OCCO2`, for which the Potency was 1790 nM (active).

Consider `Cc1cc2c(s1)c1cnn(Cc3ccccc3F)c(=O)c1n2C`, for which the Potency was 40.1 nM (active).

As to `Cc1cc2c(s1)c1cnn(Cc3ccc(Cl)cc3)c(=O)c1n2C`, the Potency is 201 nM (active).

For `Cc1cccc(NC(=O)c2cnc3ccccn3c2=O)c1`, the “activation (negative = inhibition)” value is -46.5% (inactive).

On to `CCCc1cc(F)c(S(=O)(=O)N2CCN(S(=O)(=O)c3ccc4c(c3)OCCO4)CC2)cc1F`, for which the Potency was 800 nM (active).

Take `CN1CCOc2ccc(S(=O)(=O)N3CCN(S(=O)(=O)c4c(F)cccc4F)CC3)cc21`: the Potency is 2010 nM (active).

Take `O=C(c1ccc2c(c1)OCCO2)N1CCN(S(=O)(=O)c2c(F)cccc2F)CC1`: the “activation (negative = inhibition)” value is 8.54% (inactive).

As to `Cc1ccc(S(=O)(=O)N2CCCN(S(=O)(=O)c3ccc4c(c3)OCCO4)CC2)cc1`, the Potency was 398 nM (active).

Consider `Cn1c2ccsc2c2cnn(Cc3ccccc3F)c(=O)c21`, for which the Potency was 318 nM (active).

Regarding `Cn1c2cc(C=O)sc2c2cnn(Cc3ccccc3F)c(=O)c21`, the Potency is 7.1 nM (active).

With `O=S(=O)(NCCCCCCNS(=O)(=O)c1c(F)cccc1F)c1ccc2c(c1)OCCO2`, the Potency was 4010 nM (active).

With `O=S(=O)(c1ccc2c(c1)OCCO2)N1CCN(S(=O)(=O)c2ccccc2F)CC1`, the Potency is 56.6 nM (active).

In the case of `O=S(=O)(NC1CCN(S(=O)(=O)c2c(F)cccc2F)C1)c1ccc2c(c1)OCCO2` (stereo not drawn), the Potency was 11300 nM (active).

As to `O=S(=O)(NCCNS(=O)(=O)c1c(F)cccc1F)c1ccc2c(c1)OCCO2`, the Potency is 20100 nM (active).

As for `O=S(=O)(/N=C(/Sc1ccccc1)c1ccccc1)c1ccccc1`, the “activation (negative = inhibition)” value was -4.23% (inactive).

Consider `Cn1c2cc(CO)sc2c2cnn(Cc3ccccc3F)c(=O)c21`, for which the Potency is 28.4 nM (active).

With `O=S(=O)(c1ccc2c(c1)OCCO2)N1CCN(S(=O)(=O)c2ccc3c(c2)OCCO3)CC1`, the Potency was 179 nM (active).

Turning to `Cc1cc2[nH]c3c(=O)n(Cc4ccccc4F)ncc3c2s1`, the “activation (negative = inhibition)” value is 28.4% (inactive).

With `O=S(=O)(NCC1CN(S(=O)(=O)c2ccc3c(c2)OCCO3)C1)c1c(F)cccc1F`, the Potency was 4010 nM (active).

For `Cc1cc2c(s1)c1cnn(Cc3ccccc3Cl)c(=O)c1n2C`, the Potency was 113 nM (active).

With `Cc1sc2ncnc(OCC(=O)N3CCN(S(=O)(=O)c4ccc(Cl)cc4)CC3)c2c1C`, the “activation (negative = inhibition)” value was 4.53% (inactive).

For the compound `Cc1cc2c(s1)c1cnn(Cc3ccccc3F)c(=O)c1n2C(C)C`, the “activation (negative = inhibition)” value was 11.2% (inactive).

Regarding `O=C1CN(S(=O)(=O)c2ccc3c(c2)OCCO3)CCN1S(=O)(=O)c1c(F)cccc1F`, the Potency was 2250 nM (active).

As to `Cc1ccc(Cn2ncc3c4sc(C)cc4n(C)c3c2=O)cc1`, the Potency was 225 nM (active).

Take `O=S(=O)(NC1CCN(S(=O)(=O)c2ccc3c(c2)OCCO3)C1)c1c(F)cccc1F` (stereo not drawn): the Potency is 17900 nM (active).

Values taken from PubChem BioAssay AID1751 (National Center for Advancing Translational Sciences (NCATS), 2009).
